# Reference: the supplement of paper PMC10981050
# Several values for one entry are separate records, joined by “and”; a condition that tells them apart may be missing. Equal entries are not always repeated. Structures can show the parent of a compound that is named as a salt.
# Experiments:
# Assay in all cases: cell viability relative to vehicle control; higher = less cytotoxic
# Details in all cases: 10 µM
# [1] = test system: K562
# Procedure, shortened: (§1)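 Each screen used CRISPR-edited mutant and wild-type clones from four leukaemia lines. Compounds were acoustically dispensed at a single 10 µM dose, and CellTiter-Glo luminescence was read after 48 h with the supernatant first removed. Viability was analysed in Genedata Screener and given as percent of the on-plate vehicle control.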
# [2] = test system: MARIMO
# Procedure, shortened: as §1
# [3] = test system: MOLM14
# Procedure, shortened: as §1
# [4] = test system: OCI-AML2
# Procedure, shortened: as §1
SMILES,cell viability ([1]; SRSF2 genotype: SRSF2 P95H/wt),cell viability ([1]; SRSF2 genotype: SRSF2 wt/wt) [%],cell viability ([2]; SRSF2 genotype: SRSF2 P95H/wt) [%],cell viability ([2]; SRSF2 genotype: SRSF2 wt/wt) [%],cell viability ([3]; SRSF2 genotype: SRSF2 P95H/wt) [%],cell viability ([3]; SRSF2 genotype: SRSF2 wt/wt) [%],cell viability ([4]; SRSF2 genotype: P95H/wt) [%],cell viability ([4]; SRSF2 genotype: wt/wt) [%]
CNC(=O)c1cc(Oc2ccc3nc(N[C@@H]4CCCC[C@H]4O)sc3c2)ccn1,87.4% and 93.2%,89.4,100,99.1,89.2,99.5,90,83.2
CC(C)c1c(C(=O)Nc2ccccc2)c(-c2ccccc2)c(-c2ccc(F)cc2)n1CC[C@@H](O)C[C@@H](O)CC(=O)O [Atorvastatin calcium (Lipitor)],67.2% and 88.5%,56.9,52,50.4,67.7,91.5,41.1,45.6
C=C1/C(=C\C=C2/CCC[C@]3(C)[C@@H]([C@H](C)CCCC(C)C)CC[C@@H]23)C[C@@H](O)C[C@@H]1O [Alfacalcidol],90.3% and 95.4%,99.1,82.5,82.5,84.9,94.2,98.7,110
O=C(O)CC(C(=O)O)n1c(O)c(C2=c3cc(Br)ccc3=NC2=O)sc1=S (stereo not given),96.1% and 99.4%,99.6,97.7,100,81.8,89.4,113,103
O=C(NC(NC(=S)Nc1ccc(F)c([N+](=O)[O-])c1)C(Cl)(Cl)Cl)C(c1ccccc1)c1ccccc1 (stereo not given),6.8% and 10.6%,17.6,35.5,30.2,1.5,4.68,1.61,4.06
CN(C)CCCN1c2ccccc2Sc2ccc(Cl)cc21 [Chlorpromazine HCl],75.5% and 73.7%,65.6,40.4,44.1,40.7,43.7,25.3,28.6
C[C@@H]1COCCN1c1cc(-c2ccnn2C)c2ccnc(-c3ccn[nH]3)c2n1,8.97% and 14.2%,10.6,17.3,26.6,19.1,9.25,15,17.1
COc1nc(N)nc2c1ncn2[C@@H]1O[C@H](CO)[C@@H](O)[C@@H]1O [Nelarabine (Arranon)],98.2% and 96.9%,99.6,95.5,91.2,90.7,93.5,94.7,94.5
Cn1c(=O)cc(N2CCC[C@@H](N)C2)n(Cc2cc(F)ccc2C#N)c1=O [Trelagliptin],100% and 93.3%,92.1,96.8,101,98.3,99.2,100,102
Cc1cc(NS(=O)(=O)c2ccc(N)cc2)no1 [Sulfamethoxazole sodium],107% and 94.7%,100,101,110,102,104,93.1,109
